Screening data from PubChem BioAssay.
Most compounds without a hit are left out; they make up all but 7.3% or so of the library.
NPC1 prom act: activators of NPC1 promoter; 320,000 tested, 2.4% active; Huh7 NPC1 promoter luciferase reporter, 24 h; Potency, µM (top dose mostly 9.22 µM), hits mostly activators; further: nearly all actives have a fitted effect of over 60% in size
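Huh7 reporter cells (NPC1 promoter driving luciferase) are dosed with compound for 24 h at 37 °C, 5% CO2; luciferase detection reagent is then added and luminescence measured after 10 min at ambient temperature.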
ELG1 genotox: inducers of genotoxicity in HEK293T ELG1-luciferase cells; AID 504466; Potency, µM (series often up to 46 µM), actives largely listed as activators; HEK293T ELG1-luciferase reporter, luminescence, 16 h; 330,000 tested, 1.3% active; further: nearly all actives have a fitted effect of over 60% in size
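DMSO vehicle served as control against compound-treated ELG1-luciferase HEK293T cells; exposure lasted 16 hr at 37 °C and 5% CO2, followed by ONE-Glo luminescence detection after 30 min.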
FLuc counter: inhibits or activates purified firefly luciferase, miR-21 counter-screen; P08659; purified FLuc, Km substrates, luminescence inhibition; Potency, µM (titrated, usually from 57.5 µM), most hits filed as inhibitors; 360,000 tested, 6.9% active; further: nearly all actives have a fitted effect of over 55% in size
Target sequence (P08659 whole entry, looked up): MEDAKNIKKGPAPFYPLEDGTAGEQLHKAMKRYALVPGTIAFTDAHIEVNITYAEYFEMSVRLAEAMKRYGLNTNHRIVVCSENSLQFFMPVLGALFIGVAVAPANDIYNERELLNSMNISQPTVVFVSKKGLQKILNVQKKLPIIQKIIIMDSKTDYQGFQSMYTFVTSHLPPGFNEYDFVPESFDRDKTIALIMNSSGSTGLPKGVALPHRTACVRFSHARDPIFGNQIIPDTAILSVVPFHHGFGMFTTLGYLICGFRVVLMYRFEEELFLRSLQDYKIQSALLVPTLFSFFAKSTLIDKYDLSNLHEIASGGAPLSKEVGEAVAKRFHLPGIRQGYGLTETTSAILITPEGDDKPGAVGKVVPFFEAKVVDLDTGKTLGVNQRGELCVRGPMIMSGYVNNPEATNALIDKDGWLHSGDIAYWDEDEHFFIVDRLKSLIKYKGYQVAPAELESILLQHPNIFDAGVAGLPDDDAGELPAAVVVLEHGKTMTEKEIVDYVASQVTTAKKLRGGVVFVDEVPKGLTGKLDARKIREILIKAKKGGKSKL
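Purified P. pyralis luciferase, 10 nM final, with Km-level 10 uM D-luciferin and 10 uM ATP in 50 mM Tris acetate pH 7.5, 10 mM Mg acetate, 0.01% Tween-20, 0.05% BSA; 6-point qHTS titration about 60 µM downward; luminescence read.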
SMN2 splice up: increases expression of the SMN2 splice variant. AID 1458. Potency, µM (doses to about 46.1 µM), most hits filed as activators. HEK293 SMN2-luciferase splicing reporter, luminescence, 30-36 h. 210,000 tested, 2.8% active; further: nearly all actives have a fitted effect of over 55% in size
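qHTS luciferase splicing reporter: luminescence rises when SMN2 exon 7 is included in transfected HEK293 cells. Compound exposure lasted 30-36 h at 37C, with 4.5 mM final sodium butyrate as control, followed by a ONE-Glo read.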
uPA surface inh: cell surface uPA generation inhibition; cell surface uPA generation assay, qHTS; 330,000 tested, 0.31% active; AID 540303; Potency, µM (highest dose often 38.3 µM), actives largely listed as inhibitors; active means well fitted inhibition curve with a large enough effect; inconclusive means small, poorly fitted or top-dose-only effect; inactive means no such curve, though single readings can be large or run the other way; tested in mouse RAW 264.7 cells; further: nearly all actives have a fitted effect of over 55% in size
Rab9 prom act: activators of Rab9 promoter. Huh7 Rab9 promoter-luciferase reporter, luminescence, 24 h. Potency, µM (top dose mostly 9.22 µM), hits mostly activators. 320,000 tested, 2.8% active. AID 485297; further: nearly all actives have a fitted effect of over 60% in size
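Measured in stably transfected Huh7 cells bearing a Rab9 promoter–luciferase construct: 24 h compound treatment at 37 °C, followed by luminescence detection.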
A number is an active result; - = inactive; ? = inconclusive; . = no result given; [ ] = remark or other dose. Unless noted, the call rests on the fitted dose curve; in most records, active means well fitted curve in the direction sought with a large enough effect; inconclusive means small, poorly fitted or top-dose-only effect, or another doubt; inactive means no such curve, though single readings can be large; an effect the other way counts as inactive or inconclusive.

SMILES	NPC1 prom act	ELG1 genotox	FLuc counter	SMN2 splice up	uPA surface inh	Rab9 prom act
Cc1ccc(Cn2nnc3c(=O)[nH]c(C4CCCN(S(=O)(=O)c5ccccc5)C4)nc32)cc1 (configuration not stated)	-	21µM	-	-	-	-
Cc1ccc(NC(=O)c2ccc(S(=O)(=O)N3CCCC3)cc2)cc1	.	.	.	.	-	.
COc1ccccc1C(=O)NCc1nnnn1-c1ccc(C)c(C)c1	.	.	-	.	.	.
CCOc1ccc2nc(N3CCCC(C(=O)NCCc4ccc(OCC)c(OCC)c4)C3)sc2c1 (configuration not stated)	.	.	?	-	.	.
COc1ccccc1CCC(=O)Oc1ccc(C#N)cc1OC	-	-	21µM	.	-	-
COc1ccccc1C(=O)Nc1nc(-c2ccc3c(c2)OCCO3)cs1	-	-	?	-	-	-
COc1ccc(/C=C(\C#N)C(=O)OCC(=O)Nc2ccc(-c3nc4ccc(C)cc4s3)cc2)cc1	0.45µM	0.65µM	1.7µM	2.5µM	-	0.4µM
Cc1c(-c2nc(N)nc(Nc3ccc(F)cc3)n2)oc2ccccc12	2.2µM	2.3µM	?	16µM	-	1.8µM
COc1ccc(C(=O)N/N=C/c2ccc(OC)c(COc3ccc(F)cc3)c2)cc1	-	-	-	.	-	-
CCN(CC)CCCNC(=O)c1ccc2c(c1)NC(=O)C(CS(=O)(=O)Cc1cccc(Br)c1)N2 (configuration not stated)	.	.	-	.	.	.
COc1ccc(Nc2cc(C(=O)NCCCOC(C)C)c3ccccc3n2)c(OC)c1	-	-	?	.	-	-
O=[N+]([O-])c1ccccc1N/N=C/c1c[nH]c2ccccc12	?	4.1µM	4.3µM	13µM	-	-
Cc1ccccc1CNC(=O)c1ccc2c(c1)N(Cc1ccccc1)CCS2	.	.	-	-	.	.
CCN(CC)COC(=S)S	.	.	.	-[9.22 µM]	.	.
CCOc1cc(/C=C2\N=C3CCCCCN3C2=O)ccc1O	-	?	?	?	-	?
COc1ccc(C2CC(=O)N3CN(c4ccc(C)c(Cl)c4)CSC3=C2C#N)cc1OC (configuration not stated)	-	-	?	-	7.1µM	-
Cc1ccc(C2C(=O)c3ccccc3C2=O)cc1	-	-	17µM	.	-	-
COc1ccc(C2=NN(C(=O)c3ccncc3)C(c3ccccc3O)C2)cc1 (configuration not stated)	-	-	-	.	-	-
O=[N+]([O-])c1ccccc1N/N=C/c1ccccc1	4µM	?	?	.	-	?
CC(=O)Nc1ccc(-c2nc3c(C)cccc3[nH]2)cc1	2.51µM	2.91µM	2.39µM	3.55µM	-	1.58µM
COc1cc(/C=C2\C(=O)N(CCC#N)N=C2C)ccc1OCC(=O)Nc1ccccc1	-	?	11µM	-	-	-
COc1cc2cnc(-c3ccccc3)cc2cc1OC	.	?	.	.	-	.
CCCCCCCNC1=CC(=O)CC(c2ccccc2)C1 (configuration not stated)	-	-	?	-	8.9µM	-
O=C(Nc1nnc(-c2ccc3c(c2)OCCO3)o1)C1CCCCC1	3.55µM	?	?	?	-	2.51µM
Clc1ccc(OCc2cnc(Cl)s2)cc1	-	-	15.1µM	-	-	-
SMILES	NPC1 prom act	ELG1 genotox	FLuc counter	SMN2 splice up	uPA surface inh	Rab9 prom act
Cc1c(Cl)cccc1NC(=O)CSc1nc(=O)n(CCN2CCOCC2)c2c1CCC2	.	.	-	.	.	.
O=[N+]([O-])c1ccc2nc(-c3ccccc3[N+](=O)[O-])[nH]c2c1	-	-	?	-	-	-
CCC(=O)Nc1nnc(-c2cccs2)s1	-	?	-	-	-	?
CCOC(=O)C1CCCN(c2c(C(=O)c3ccccc3)cnc3ccc(F)cc23)C1 (configuration not stated)	.	.	-	-	.	.
CCOC(=O)c1ccccc1NC(=O)CSc1cn(CC(=O)N2CCCCC2)c2ccccc12	.	.	-	.	.	.
COc1ccccc1NC(=O)/C=C/c1ccc2c(c1)OCO2	-	-	6.7µM	11µM	?	?
Cc1ccc(C=Nc2ccccc2C(N)=O)o1	?	?	26.9µM	11.2µM	-	3.55µM
O=C(Nc1nc2ccc(Cl)cc2s1)c1cccc(N2C(=O)CCC2=O)c1	-	?	1.3µM	.	-	?
COC(=O)CSc1nnc(-c2sc3ccccc3c2Cl)o1	-	-	5.36µM	-	-	-
O=C(CCN1C(=O)C2CCCCC2C1=O)Nc1nc2c(F)cc(F)cc2s1 (configuration not stated)	2.5µM	?	-	.	-	1.4µM
CCOc1ccccc1CNC(=O)Cn1cc2c(n1)-c1c(oc(C(=O)N3CCCC3)c1C)CC2	.	.	-	.	.	.
C/C(=N\NC(=O)c1ccccc1)c1cccc(Br)c1	?	?	13µM	?	-	2.5µM
CCC(=O)NC(=S)Nc1ccc(Cl)cn1	-	-	-	-	-	-
COc1ccc(-c2nnc(N(C)C(=O)c3ccno3)s2)cc1	?	?	11µM	11µM	-	3.2µM
CC1CCN(C(=O)Cn2nnc(-c3ccc(C(C)C)cc3)n2)CC1	-	-	17µM	.	-	-
O=C(N/N=C/c1ccc(OC2CSC2)cc1)c1ccccc1	3.2µM	?	2.4µM	-	-	2.2µM
CC(C)=CC1C(CO)C1(C)C (configuration not stated)	.	.	.	-	.	.
c1ccc2oc(-c3ccc4nc[nH]c4c3)nc2c1	2.51µM	20.6µM	3.38µM	12.6µM	-	1.58µM
O=C(Nc1nnc(C2=COCCO2)o1)c1ccc(S(=O)(=O)N2CCCCC2)cc1	-	-	?	-	-	-
COC(=O)c1cc(NC(=O)c2sc3ncn(Cc4cccc(F)c4)c(=O)c3c2C)cc(C(=O)OC)c1	.	.	-	.	.	.
O=C(COC(=O)CCCNC(=O)c1ccc(Cl)cc1)Nc1ccc(Br)cc1	-	-	3.4µM	-	-	-
O=C(Nc1cccc(NC(=O)c2sc3ccccc3c2Cl)c1)c1ccco1	-	-	2.69µM	-	-	-
COc1ccc(/C(N)=N/OC(=O)c2cccs2)cc1OC	-	-	-	.	-	-
CN(CC1CCCO1)S(=O)(=O)c1ccc(C(=O)Nc2nc(-c3ccccn3)cs2)cc1 (configuration not stated)	-	-	-	-	4µM	-
COc1cccc(CSc2nnc(-c3ccncc3)n2N)c1	-	-	-	.	-	-
SMILES	NPC1 prom act	ELG1 genotox	FLuc counter	SMN2 splice up	uPA surface inh	Rab9 prom act
COc1cc2nc(Nc3cccc(C)c3)nc(N)c2cc1OC	.	.	5.4µM	-	.	.
Nc1ccc(-c2nc3ccccc3s2)cn1	1.3µM	9.2µM	4.8µM	.	-	1.6µM
Cc1cccc(NC(=O)c2cccc(C(=O)Nc3cccc(C)n3)c2)n1	-	-	-	.	-	-
CC(C)CCNC(=O)Nc1ccc2c(c1)N(C)C(=O)c1ccccc1S2	.	.	-	.	.	.
N/C(=N\OC(=O)c1ccc2ccccc2c1)c1ccncc1	1.3µM	4.6µM	1.9µM	.	-	1.4µM
COc1ccc(OC)c(NC(=O)c2cc3cccc(OC)c3oc2=O)c1	.	.	-	-	.	.
CC(=O)N1CCN(c2ccc(NCc3ccco3)cc2)CC1	-	-	-	.	4.47µM	-
COCCNc1oc(-c2ccc(Cl)cc2)nc1C#N	?	?	11µM	?	-	?
CCOc1cc(/C=N/NC(=O)c2ccccc2-n2cccc2)ccc1O	-	-	-	.	11µM	-
